Source: ChEMBL document CHEMBL4513146, “CO-ADD screening of Karazin Kharkiv National University (Ukraine) compounds”
Results with a measured potency or affinity are listed apart.

Tests used:
Klebsiella pneumoniae = conditions: Concentration 32 ug.mL-1;; ASSAY_TEST Inhibition of Bacterial Growth; detection method Absorption (OD600); MEDIA CAMHB; plate type 384well; NBS; CORNING #3640; time 18 hr
Candida albicans = conditions: Concentration 32 ug.mL-1; ASSAY_TEST Inhibition of Fungal Growth; detection method Absorption (OD530)
Cryptococcus neoformans = conditions: Concentration 32 ug.mL-1; ASSAY_TEST Inhibition of Fungal Growth; detection method Resazurin; Absorption (OD600-OD570); plate type 384well; NBS; CORNING #3640

| SMILES | Inhibition (Klebsiella pneumoniae) | Inhibition (Candida albicans) | Inhibition (Cryptococcus neoformans) |
| --- | --- | --- | --- |
| O=C(Cn1nc2c(N3CCOCC3)nccn2c1=O)Nc1ccc2c(c1)OCO2 | 20.48% | 1.5% | -14.42% |
| Cc1ccc(C)c(CSc2nnc3c(=O)n(-c4ccc(F)c(F)c4)ccn23)c1 | -0.25% | 0.45% | -4.36% |
| CCc1ccc(NC(=O)Cn2nc3c(=O)n(-c4ccc(Br)cc4)ccn3c2=O)cc1 | -9.6% | 4.29% | -8.7% |
| COc1cc(NC(=O)CSc2nnc3c(=O)n(-c4ccccc4)ccn23)cc(OC)c1 | 17.43% | 0.46% | -23.26% |
| CCc1nnc2ccc(S(=O)(=O)N(Cc3cccc(OC)c3)c3ccc(F)cc3)cn12 | 3.57% | 1.64% | -8.65% |
| CC(C)n1c(=O)c2ccc(C(=O)NC3CCCC3)cc2n2c(=O)n(Cc3cccc(C(F)(F)F)c3)nc12 | 13.79% | 1.19% | -23.89% |
| COc1ccc(NC(=O)Cn2nc3c(SC4CCCCC4)nccn3c2=O)cc1OC | 12.09% | -2.05% | -22.51% |
| Cn1c(=O)c2sccc2n2c(=O)n(Cc3cccc(Br)c3)nc12 | 5.37% | 10.92% | -9.95% |
| COc1ccc(CNC(=O)Cn2nc3c4cc(-c5ccc(C)c(C)c5)nn4ccn3c2=O)cc1 | 7.73% | 11.15% | -12.47% |
| Cc1ccccc1Oc1nc2ccccc2n2c(=O)n(CC(=O)NCc3ccc4c(c3)OCO4)nc12 | 17.68% | 19.82% | -16.39% |
| CC(C)NC(=O)Cn1nc2nc(Nc3ccc(F)cc3)ccn2c1=O | 12.23% | 2.08% | -10.27% |
| Cc1cc(C)cc(N(Cc2cccc(F)c2)S(=O)(=O)c2cccn3c(C)nnc23)c1 | 2.61% | 2.81% | -7.1% |
| COc1cccc(CNC(=O)CSc2nnc3ccc(C(=O)Nc4cccc(F)c4)cn23)c1 | -3.24% | 0.25% | -5.04% |
